Data from PubChem BioAssay (NCATS).
Results filed as inconclusive are left out. The source made the active and inactive calls. Calls come from the whole dose curve; as a rule, active = well fitted curve in the direction sought with a large enough effect; inconclusive = small, poorly fitted or top-dose-only effect, or another doubt; inactive = no such curve, though single readings can be large; an effect the other way counts as inactive or inconclusive.

Experiments:
[1] = molecular target: Glutathione peroxidase 1 (Homo sapiens) (UniProt P07203); experiment: Primary qHTS Assay for Inhibitors of Recombinant Selenoprotein Glutathione Peroxidase 1 (GPX1) (AID 1845191); note: nearly all actives have a fitted effect of over 65% in size
Sequence of Glutathione peroxidase 1 (Homo sapiens) (P07203 whole entry, looked up): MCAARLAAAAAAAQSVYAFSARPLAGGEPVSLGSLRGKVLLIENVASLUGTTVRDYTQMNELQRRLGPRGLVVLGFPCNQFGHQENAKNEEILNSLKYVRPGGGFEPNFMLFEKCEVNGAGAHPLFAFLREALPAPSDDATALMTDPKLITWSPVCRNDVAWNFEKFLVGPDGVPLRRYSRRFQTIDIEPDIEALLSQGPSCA
How it was run: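 GPX1 10 nM, GR 100 nM, GSH 1 mM, NADPH 0.5 mM, CHP 0.5 mM (final). 30-min cpd preincubation, RT. Ex340/Em450 read t=0, t=15 min.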

[2] = molecular target: Phospholipid hydroperoxide glutathione peroxidase GPX4 (Homo sapiens) (UniProt P36969); experiment: Primary qHTS Assay for Inhibitors of Recombinant Selenoprotein Glutathione Peroxidase 4 (GPX4) (AID 1845192); note: series mostly up to about 50 µM; nearly all actives have a fitted effect of over 65% in size
Sequence of Phospholipid hydroperoxide glutathione peroxidase GPX4 (Homo sapiens) (P36969 whole entry, looked up): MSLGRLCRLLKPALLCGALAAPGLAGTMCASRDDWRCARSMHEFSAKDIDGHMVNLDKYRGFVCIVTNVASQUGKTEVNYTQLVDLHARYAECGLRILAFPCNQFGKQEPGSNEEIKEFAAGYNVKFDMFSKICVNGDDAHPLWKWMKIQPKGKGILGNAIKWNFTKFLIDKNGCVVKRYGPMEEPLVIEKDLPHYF
How it was run: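 qHTS, GR-coupled: GPX4 200 nM + cpd 30 min RT → GSH 1 mM, NADPH 0.5 mM, GR 100 nM → CHP 0.5 mM start; fluor 340/450 at t0 and t15 min; no-enzyme wells as control.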

[3] = molecular target: Luciferin 4-monooxygenase (Photinus pyralis) (UniProt P08659); experiment: Primary firefly luciferase (FLuc) qHTS assay for identification of artifact compounds. (AID 1845220); note: nearly all actives have a fitted effect of over 60% in size
How it was run: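 Reaction readout was CCD-imaged luminescence, taken 5 min after adding 10 nM purified firefly enzyme to compound-treated wells holding 10 uM luciferin and ATP in pH 7.6 buffer.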

[4] = system: Nanoluciferase (engineered Oplophorus gracilirostris luciferase); experiment: Primary Nanoluciferase (NLuc) qHTS assay for identification of artifact compounds. (AID 1845222);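 note: NLuc secreted into diluted conditioned medium of S16 cells; series mostly up to about 54 µM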
How it was run: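 Concentration-response data were obtained by luminescence after 5 min with Nano-Glo substrate at 1:100. The enzyme was diluted S16 NLuc-expressing cell medium, preincubated with compound for 15 min at RT. Curves were fitted with a 4-parameter Hill model.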

[5] = Primary redox qHTS assay for identification of artifact compounds. (AID 1845223)
How it was run: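 Redox-cycling detection via DTT (250 uM final) oxidation coupled to Amplex Red (25 uM)/HRP (250 mU/mL) in HBSS. 15 min preincubation plus 30 min after DTT, room temperature. Ex/Em 525/598 nm; 4-parameter Hill fit against DMSO and 10 uM DA3003.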

Measured: Potency

COc1ccc(C2C(C(=O)O)C(C(=O)O)C2c2ccc(OC)cc2O[C@@H]2O[C@H](CO)[C@@H](O)[C@H](O)[C@H]2O)c(O[C@@H]2O[C@H](CO)[C@@H](O)[C@H](O)[C@H]2O)c1 (stereo not given in full)
inactive: all assays above

O=[N+]([O-])c1cc(Cl)ccc1S(=O)(=O)N1CCN(Cc2ccccc2)CC1
inactive: all assays above

COc1cc(C(=O)OC[C@@]2(O)CO[C@@H](O[C@H]3[C@H](Oc4ccc(O)cc4)O[C@H](CO)[C@@H](O)[C@@H]3O)[C@@H]2O)cc(OC)c1O
inactive: all assays above

O=C(Cc1ccccc1)OC[C@H]1O[C@H](O[C@H]2O[C@H](CO)[C@@H](O)[C@H](O)[C@H]2O)[C@H](O)[C@@H](O)[C@@H]1O
inactive: all assays above

O=C(c1ccc(Cl)c([N+](=O)[O-])c1)N1CCN(c2ccccc2F)CC1
inactive: all assays above

Nc1c(-c2ccccc2)nc(Cl)c2c(O)n[nH]c(=O)c12
inactive: all assays above

COc1ccc2c(c1)N1C(=O)C[C@@]34C=CC[N@+]5([O-])CC[C@H]2[C@H](CC3)[C@@]145
inactive: all assays above

C[C@@H]1O[C@@H](O[C@H]2[C@@H]3C=CO[C@@H](O[C@@H]4O[C@H](CO)[C@@H](O)[C@H](O)[C@H]4O)[C@@H]3[C@@]3(CO)O[C@@H]23)[C@H](O)[C@H](O)[C@H]1OC(=O)/C=C/c1ccc(O)cc1
inactive: all assays above

C/C1=C\CC[C@]2(C)O[C@H]2C(=O)c2c(C)coc2C1
inactive: all assays above

C[C@H]1CC[C@H]2[C@@H](C=C[C@@](C)(O)[C@]2(C)C(=O)CCO)C1
inactive: all assays above

NC1(c2ccc(NC(=O)c3ccnc(-c4cc(C(=O)O)ccn4)c3)cc2)CC1
inactive: all assays above

COC(=O)C1=CO[C@@H](O[C@@H]2O[C@H](CO)[C@@H](O)[C@H](O)[C@H]2O)[C@H]2[C@@H]1[C@H](O)C[C@]2(C)O
inactive: all assays above

Oc1ccc2c(-c3c(-c4ccccn4)nn4c3CCC4)ccnc2c1
inactive: all assays above

CC(O)CCc1ccc(O[C@@H]2O[C@H](CO)[C@@H](O)[C@H](O)[C@H]2O)cc1 (stereo not given in full)
inactive: all assays above

Cc1c(NC(=O)N2CCOCC2)ccc2c1c1ccccc1n2C(C)C
inactive: all assays above

Cc1ccc(C)c(NC(=O)CNS(=O)(=O)c2ccc3[nH]c(=O)oc3c2)c1
inactive: all assays above

CC(=O)c1ccc(O[C@@H]2OC[C@@H](O)[C@H](O)[C@H]2O[C@]2(CO)O[C@H](CO)[C@@H](O)[C@@H]2O)c(O)c1
inactive: all assays above

CC1=C2C(=O)C=C(CO[C@@H]3O[C@H](CO)[C@@H](O)[C@H](O)[C@H]3O)[C@@H]2[C@H]2OC(=O)[C@H](C)[C@@H]2CC1
inactive: all assays above

Cn1cc(Nc2cnccc2C(=O)O)c2cccnc21
inactive: all assays above

C[C@@]12CC3(S(=O)(=O)O)OC(O1)[C@]1(COC(=O)c4ccccc4)[C@H]3C[C@]21O[C@@H]1O[C@H](CO)[C@@H](O)[C@H](O)[C@H]1O
inactive: all assays above

COc1c(C)c(OCC=C(C)C)cc2c1COC2=O
inactive: all assays above

CC1(C)C[C@H](O)C[C@@]2(C)[C@H]1[C@H](O)C=C1COC(=O)[C@@]12O
inactive: all assays above
